PRC2 inh = EZH2/PRC2 methyltransferase inhibitors, primary screen, biochemical, DELFIA time-resolved fluorescence, single point | hit rate 0.35% among 57,000 | PRC2 H3K27 methylation, DELFIA TRF, 1 h | Histone-lysine N-methyltransferase EZH2 (Homo sapiens), Q15910 | inhibition, % at 12.5 µM;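 active = mean inhibition of replicates at least 50% and every single replicate also reaching 50%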;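 also: dimethyl H3K27 on biotinylated H3 21-44 peptide detected by antibody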
Large screens that a line does not name were inactive. The full list was thinned out, with hits kept by preference.

CCCCC/C=C\C/C=C\C/C=C\C/C=C\CCCC(=O)NCc1ccc(O)c(OC)c1	none
CC(C)(C)ONC(=O)CN=[N+]=[N-]	none
[N-]=[N+]=Nc1cccc(C(=O)O)c1	none
CCC(=O)Nc1ccc(Cl)c(Cl)c1	none
CCCCC/C=C/C/C=C/C/C=C/C/C=C/CCCC(=O)Nc1ccc(O)cc1	PRC2 inh 69
